# Bioassay records as filed in PubChem BioAssay.
# HPGD block – inhibitors of human 15-hydroxyprostaglandin dehydrogenase (HPGD) | P15428 | 4.3% of 150,000 active | Potency, µM, for inactives: at the highest dose activity change, negative = inhibition, most hits filed as inhibitors | purified HPGD, NADH fluorescence kinetic, PGE2 substrate; active = well fitted inhibition curve with a large enough effect, not every such curve was filed as active; inconclusive = small, poorly fitted or top-dose-only effect, or another doubt; inactive = no such curve, though single readings can be large or run the other way
# Target sequence (P15428 whole entry, looked up): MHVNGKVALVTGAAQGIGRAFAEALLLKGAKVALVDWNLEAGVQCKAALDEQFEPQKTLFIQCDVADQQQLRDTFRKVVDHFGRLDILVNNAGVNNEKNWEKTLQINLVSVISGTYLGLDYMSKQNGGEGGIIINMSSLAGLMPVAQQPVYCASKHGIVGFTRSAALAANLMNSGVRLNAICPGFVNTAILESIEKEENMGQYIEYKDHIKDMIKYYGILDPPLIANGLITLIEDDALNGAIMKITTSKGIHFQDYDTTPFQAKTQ
#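 NADH formation kinetics: reaction with 30 uM PGE2 and 1 mM NAD+ (final), 20 nM enzyme, Tris-HCl pH 8 with Tween 20, after 15 min compound preincubation at room temperature. Fluorescence change, last versus first of five reads.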
# Tau fibril ThT – blocks human tau fibril formation measured by thioflavin T | Potency, µM (doses to about 57.4 µM), for the others: at the highest dose activity, negative = inhibition, hits mostly inhibitors | recombinant tau K18 P301L, heparin-induced fibrillization, ThT fluorescence | 2.1% of 270,000 active | P10636; note: nearly all actives have a fitted effect of over 55% in size
#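 Aggregation was driven by heparin (20 uM final) acting on recombinant tau […] bearing P301L in 100 mM sodium acetate pH 7; fibrils were detected with Thioflavin T.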
# NPSR antag – blocks cAMP signaling of the human neuropeptide S receptor | Q6W5P4 | CHO-NPSR cells, cAMP TR-FRET, antagonist mode | Potency, µM (top dose mostly 38.3 µM), for inactives: top-dose activity change, negative = inhibition, actives largely listed as inhibitors | 1% of 220,000 active | AID 1461; note: nearly all actives have a fitted effect of over 50% in size
# Target sequence (Q6W5P4 whole entry, looked up): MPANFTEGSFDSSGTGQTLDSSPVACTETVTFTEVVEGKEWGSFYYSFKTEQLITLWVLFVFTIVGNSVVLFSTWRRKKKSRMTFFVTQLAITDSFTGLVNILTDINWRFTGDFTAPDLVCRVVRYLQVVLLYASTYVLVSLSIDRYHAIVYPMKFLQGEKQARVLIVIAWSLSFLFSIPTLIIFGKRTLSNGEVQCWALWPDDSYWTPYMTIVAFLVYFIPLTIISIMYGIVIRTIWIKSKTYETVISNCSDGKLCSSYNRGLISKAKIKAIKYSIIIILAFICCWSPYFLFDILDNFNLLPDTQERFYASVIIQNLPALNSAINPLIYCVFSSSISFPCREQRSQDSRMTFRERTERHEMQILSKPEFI
# ALDH1A1 block – inhibitors of human aldehyde dehydrogenase 1A1; 7.3% of 220,000 active; Potency, µM (titrated, usually from 75.3 µM), without a hit: at the highest dose activity, negative = inhibition, most hits filed as inhibitors; AID 1030; Purified ALDH1A1, NADH fluorescence, propionaldehyde substrate; active = well fitted inhibition curve with a large enough effect, not every such curve was filed as active; inconclusive = small, poorly fitted or top-dose-only effect, or another doubt; inactive = no such curve, though single readings can be large or run the other way;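 note: plate controls were no enzyme wells and a reference inhibitor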
# Tau fibril FP – tau fibrillization inhibition (FP); P10636; K18 P301L tau heparin fibrillization, Alexa594 FP, 6 h; Potency, µM (top dose mostly 57.7 µM), for the others: at the highest dose activity, negative = inhibition, actives largely listed as inhibitors; 0.39% of 280,000 active; AID 1468; note: nearly all actives have a fitted effect of over 55% in size
#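 Compound effects on tau fibrillization are measured by Alexa 594 fluorescence polarization (ex 555, em 632 nm). K18 P301L tau is used at 15 uM with 0.24 uM labeled tracer, and 20 uM heparin induces aggregation over 6 hr at 37 C.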
# Tau fluor counter – counter-screen for tau fibril formation inhibitors; AID 1463; tau K18 P301L Alexa594 fluorescence, heparin fibrillization; 0.93% of 280,000 active; Potency, µM (highest dose often 57.7 µM), inactives show top-dose activity change, negative = decrease; note: nearly all actives have a fitted effect of over 55% in size
#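 Human tau K18 P301L (15 uM unlabeled, 0.24 uM Alexa 594-labeled) in 100 mM sodium acetate pH 7 with 20 uM heparin, 6 hr at 37 C. ThT 30 uM added, 1 hr ambient; Alexa 594 FP and total fluorescence read at 555/632 nm.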
# Active calls of the source: *; ? = inconclusive; . = not tested or not shown; [ ] = another dose, or the depositor's remark. This is a sample that favours compounds with a hit; in the whole collection about 9.5% have one here. Unless noted, calls come from the whole dose curve; as a rule, active = well fitted curve in the direction sought with a large enough effect; inconclusive = small, poorly fitted or top-dose-only effect, or another doubt; inactive = no such curve, though single readings can be large; an effect the other way counts as inactive or inconclusive. Unless noted, % is set by controls: 0 for no effect and ±100 for the full control effect; potency is the fitted concentration of half-maximal effect.
SMILES,HPGD block,Tau fibril ThT,NPSR antag,ALDH1A1 block,Tau fibril FP,Tau fluor counter
C=C(C)[C@@H]1CC[C@]2(C(=O)O)CC[C@]3(C)[C@H](CCC4[C@@]5(C)CC[C@H](O)C(C)(C)[C@@H]5CC[C@]43C)[C@@H]12 (stereo partly drawn),.,-5%,.,-12%,0%,1%
O=C(/C=C/c1cccc([N+](=O)[O-])c1)n1cnc2ccccc21,.,13µM*,-52%,17%,?,?
CCc1cccc(C)c1NC(=O)CSc1nc2ccc(N3C(=O)c4ccccc4C3=O)cc2s1,-10%,2%,9%[46.1 µM],4%,-12%,-6%
O=C(CSc1nnc(-c2ccccc2Cl)n1Cc1ccco1)Nc1ccc2c(c1)OCCO2,-13%,-11%,-16%[46.1 µM],10µM*,9%,-15%
CN1CCN(C(=O)c2c(NC(=O)c3ccco3)sc3c2CCC(C(C)(C)C)C3)CC1 (stereo not drawn),-19%,-11%,-3%[46.1 µM],13µM*,2%,-3%
CCCCCn1c(=N)n(CC(O)COc2cccc(C)c2)c2ccccc21 (stereo not drawn),.,-11%,.,.,-2%,-7%
Cc1cccc(NCCC(=O)c2ccc(Br)cc2)c1,-10%,?,-17%[46.1 µM],0.79µM*,6%,-24%
COc1ccccc1-c1noc(CSc2nnc(Cc3ccccc3)n2-c2ccc(C)c(C)c2)n1,.,-17%,.,.,10%,-16%
O=[N+]([O-])c1cc(-c2ccc(/C=N/c3nc4ccccn4c3-c3ccco3)o2)ccc1Cl,?,11µM*,?,?,?,25µM*[quencher]
O=C(c1ccco1)N1CCCN(Cc2nc(Cc3ccccc3)no2)CC1,.,-4%,5%,-1%,4%,7%
Cc1ccc(C)c2c1[nH]c1ccc([N+](=O)[O-])cc12,-3%,?,1%[46.1 µM],1%,?,?
COc1ccccc1N1CCN(C(=O)c2cc3c(s2)CCC3)CC1,-18%,?,?,20µM*,?,-22%
COC(=O)c1ccn(-c2nc(-c3ccc(Cl)cc3)cc(C(F)(F)F)n2)n1,.,?,.,.,11%,-10%
O=C(O/N=C\c1ccc(N2CCCCC2)c([N+](=O)[O-])c1)c1ccc(Cl)cc1Cl,-6%,5µM*,-19%[46.1 µM],?,-2%,-25%
O=C1CC(N2CCC(Cc3ccccc3)CC2)C(=O)N1CCc1ccccc1 (stereo not drawn),-17%,-15%,-17%[46.1 µM],2.2µM*,-12%,-13%
Cc1ccc(OCCCC(=O)NC(C)c2ccccc2)cc1 (stereo not drawn),?,-8%,-20%[46.1 µM],?,-7%,-10%
CCCCCCCCC(=O)N/N=C(\C)c1ccco1,-7%,-4%,-8%,5%,8%,0%
CC(C)CNC1=C(C(=S)Nc2ccccc2)C(=O)CC(C)(C)C1,0%,-6%,-46%,?,-9%,-15%
Cn1c(SCc2nnc(-c3ccccc3)o2)nc2ccccc21,.,-15%,9%,13µM*,-2%,-15%
CCOC(=O)CSc1nnc2n(-c3ccccc3)c(=O)c3c4c(sc3n12)CC(C(C)(C)C)CC4 (stereo not drawn),.,?,.,.,1%,-15%
C=CCSC1=C(C#N)C(c2ccccc2Cl)C(C(=O)c2cccs2)C(O)(C(F)(F)F)N1 (stereo not drawn),-9%,?,-40%,14µM*,-14%,-27%
COC(=O)CN(C)C1CC(=O)N(c2ccc(Cl)cc2)C1=O (stereo not drawn),-22%,-3%,-6%[46.1 µM],3.2µM*,-1%,8%
COc1ccc(NC(=O)CSc2ccc3nnc(-c4cccnc4)n3n2)c(OC)c1,.,-15%,-11%,40µM*,15%,-6%
O=C(Nc1ccc2c(c1)OCCO2)C1CCN(C(=O)c2ccccc2)CC1,-4%,-8%,-4%[46.1 µM],14µM*,7%,-9%
CCc1c(C)nc2ncnn2c1N1CCC(C(=O)Nc2cccc(C(C)=O)c2)CC1,-4%,-13%,8%[7.67 µM],0%,?,-17%
SMILES,HPGD block,Tau fibril ThT,NPSR antag,ALDH1A1 block,Tau fibril FP,Tau fluor counter
COc1ccc(CCNC(=O)CSc2ccsc2[N+](=O)[O-])c(OC)c1,.,-19%,-12%,14µM*,-6%,-16%
CCCCc1ccc(NC(=O)N2CCNC(=O)C2CC(=O)Nc2ccsc2C(=O)OC)cc1 (stereo not drawn),.,.,-43%,.,-2%,-5%
CCOC(=O)CC(NC(=O)Cn1nnc(-c2ccc(C(F)(F)F)cc2)n1)c1ccc(C)cc1 (stereo not drawn),.,-5%,.,.,-10%,-24%
O=[N+]([O-])c1ccc(N/N=C\c2cccnc2)nc1,.,?,4%,-9%,0%,-11%
S=c1[nH]nc(-c2cccc(Cl)c2)n1Cc1ccccc1,18µM*,1%,-8%,?,-4%,-3%
Cc1nn2c(NCc3ccccn3)cc(C(C)C)nc2c1-c1ccccc1,.,?,?,.,15%,?
C/C(=N\NC(=O)c1cccc(N/N=C(\C)c2cc(O)ccc2O)c1)c1cc(O)ccc1O,.,28µM*,-23%,7.9µM*,?,?
O=C(CCOc1ccccc1)OCC(=O)c1cc2ccccc2o1,32µM*,?,2%[46.1 µM],-7%,5%,-21%
N/C(=C\C(=O)c1cc(Cl)ccc1O)C(Cl)(Cl)Cl,.,18µM*,-8%[7.67 µM],.,?,-25%
CCOC(=O)c1c(-c2ccc(C)cc2)csc1NC(=O)c1nc(SCC)ncc1Cl,.,-17%,.,.,-18%,-16%
CC1(c2ccc3c(c2)OCO3)NC(=O)N(CC(=O)Nc2ccc(N3CCOCC3)cc2)C1=O (stereo not drawn),-11%,?,-5%[46.1 µM],0%,13%,-14%
CCC(C)c1ccc(NC(=S)Nc2ccc(OC)c(OC)c2)cc1 (stereo not drawn),1%,?,11%,28µM*,?,?
COc1ccc(Cl)cc1NC(=O)c1c(NCc2sccc2C)sc2c1CCCC2,.,4µM*,.,.,?,?
COc1ccc(C(CC(=O)c2ccc(C)cc2)C(C#N)C#N)cc1OC (stereo not drawn),-14%,?,-25%,?,-3%,-16%
CCCCc1nn2c(=O)cc(COC(=O)c3cccc(OC)c3)nc2s1,.,?,.,.,1%,-4%
CCc1nc2c(sc3nc4c(cc32)COC(C)(C)C4)c(=O)n1Cc1ccccc1,?,2%,-3%[46.1 µM],0.71µM*,2%,1%
CC(=O)c1nnn(-c2ccc([N+](=O)[O-])cc2)c1C,.,-8%,17%,4%,9%,-1%
S=c1nc(C2CC2)[nH]c2ccccc12,16µM*,?,8%[46.1 µM],13µM*,-11%,-9%
Clc1ccc(-c2csc(N/N=C/c3ccc4c(c3)OCO4)n2)cc1,-17%,8.9µM*,-3%,3%,-2%,11µM*[quencher]
CCOC(=O)N1CCN(C(=O)c2ccc(CNS(=O)(=O)c3ccc(C)cc3)cc2)CC1,-5%,-20%,?,0%,-2%,-10%
CC1(C)Cc2c(c(=S)nc(-c3ccccc3)n2CCO)CO1,35µM*,3%,2%[46.1 µM],25µM*,2%,-1%
